Screening results (PubChem BioAssay)
TRAIL sens C8: caspase-8 TRAIL sensitization | NB7+C8 cells + TRAIL, ATPlite viability luminescence | inhibition (viability loss, TRAIL sensitization), % at 10 µM | hit rate 1% among 360,000 | AID 624354;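 active = compounds causing at least 50% loss of cell viability in the single-dose screen, relative to plate controls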
KKLEB cytotox: reduces viability of KKLEB cystic fibrosis airway cells; activity change (cytotoxicity), % at 5 µM; hit rate 0.36% among 360,000; KKLEB CF airway cells viability, ATPlite luminescence, overnight; active compounds read low; cells stimulated with P. aeruginosa culture filtrate;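 active = corrected activity change at or below -50% at 5 µM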
CF NFkB inh: blocks PAF-induced NF-kB reporter in cystic fibrosis cells. KKLEB NF-kB-GFP reporter, GFP fluorescence overnight. inhibition, % at 5 µM. hit rate 0.86% among 360,000. AID 588850;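 active = at least 50% inhibition at 5 µM, scaled per plate between neutral and stimulator controls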;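 note: PAF is a Pseudomonas aeruginosa culture filtrate used as stimulus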
Peg3 prom inh: reduces Peg3 promoter-driven luciferase expression in HeLa. HeLa PEG-Prom luciferase reporter, luminescence, overnight. hit rate 1.7% among 360,000. inhibition, % at 20 µM. AID 588405;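 active = inhibition of at least 50% at 20 µM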
HIF-2a inh: inhibitors of HIF-2a; 786-0 RCC cells HIF-2a reporter, luciferase luminescence, overnight; inhibition, % at 18.8 µM; hit rate 0.72% among 360,000; AID 624352;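 active = inhibition of the luminescence signal of 40% or more relative to plate controls, in a single-dose primary screen at 18.75 µM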
PPC-1+TRAIL kill: compounds killing PPC-1 cancer cells with TRAIL present (potentiator screen, no TRAIL-free arm); PPC-1 cells + TRAIL, ATPLite viability luminescence; cell killing (% activity), % at 4 µM or 5 µM; hit rate 0.41% among 220,000;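 active = cell killing above 50% in the first pass at 4 µM, then a duplicate retest at 5 µM averaging 50% or more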
Mdm2-MdmX confirm: confirmation of inhibitors of human Mdm2/MdmX interaction, set 2. SaOS-2 split-luciferase Mdm2/MdmX complementation, luminescence. shares compounds with HIF-2a inh. inhibition, % at 8 µM. AID 504601. hit rate 99% among 740;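 active = mean inhibition of the luminescence signal across two replicates at or above 26 percent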
HIF-2a inh conf: HIF-2a inhibition, single concentration confirmation. hit rate 56% among 1,800. shares compounds with HIF-2a inh. 786-0 RCC cells, HIF-2a luciferase reporter luminescence, overnight. inhibition, % at 18.8 µM;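 active = mean inhibition across four replicates of at least 40 percent at the single tested concentration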
HIF-1a cs: inhibits HIF-1a reporter, a counter-screen for HIF-2a inhibitors; AID 651589; inhibition, % at 18.8 µM; hit rate 72% among 1,800; shares compounds with HIF-2a inh; MiaPaCa-2 HIF-1a luciferase reporter, desferoxamine, overnight;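 active = mean inhibition of the reporter signal across four replicates at the single tested dose of 50% or more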
Each line names hits and unclear results; the compound was inactive in the other large screens (follow-up assays come after a bar, where shown). The list is not random: actives were taken first. Their share in the collection is about 3.1%.

CCCN(C)C1CN(Cc2cn(Cc3ccc(F)cc3)nn2)S(=O)(=O)C1 (configuration not stated)	none (no result: KKLEB cytotox, CF NFkB inh, Peg3 prom inh, PPC-1+TRAIL kill)
O=S(=O)(CCSc1nc2ccccc2s1)c1nc2ccccc2s1	CF NFkB inh 73, Peg3 prom inh 58, HIF-2a inh 57 | Mdm2-MdmX confirm 103 | HIF-2a inh conf inactive | HIF-1a cs 69
Cc1ccccc1NC(=O)Nc1nc(CN)cs1	none (no result: PPC-1+TRAIL kill)
C[C@@]12C(=O)OC(=O)[C@]1(C)C1CCC2O1	TRAIL sens C8 65, CF NFkB inh 84, Peg3 prom inh 84, HIF-2a inh 79 (no result: PPC-1+TRAIL kill) | Mdm2-MdmX confirm 100
O=c1oc(-c2ccccc2)cc(Cl)c1Cl	KKLEB cytotox -103, CF NFkB inh 74, Peg3 prom inh 109, HIF-2a inh 42 (no result: PPC-1+TRAIL kill) | HIF-2a inh conf inactive | HIF-1a cs 107
CC(C)(C)c1ccc(C(=O)NNC(=O)c2cccc(Br)c2)cc1	none
Clc1ccc(Nc2ncnc3c2cnn3-c2ccccc2)cc1	none
CCOC(=O)Cc1csc(NC(=S)NC(=O)c2ccccc2C)n1	HIF-2a inh 54 | HIF-2a inh conf 58 | HIF-1a cs inactive
CCOc1ccc(/C=N/N2C(=O)C(CC(=O)Nc3ccc(F)cc3F)SC2=NC)cc1OC (configuration not stated)	HIF-2a inh 49 | HIF-2a inh conf inactive | HIF-1a cs inactive
CC(=O)/C=C1/C(=O)Nc2ccccc21	HIF-2a inh 40 | HIF-2a inh conf 49 | HIF-1a cs inactive
CCOC(=O)c1sc(NC(=O)CSc2nnnn2-c2ccc(C)cc2)c(C(=O)OCC)c1C	none
Nc1ccc(C2(c3ccc(N)cc3)c3ccccc3C(=O)c3ccccc32)cc1	HIF-2a inh 42 (no result: PPC-1+TRAIL kill) | HIF-2a inh conf inactive | HIF-1a cs 55
CCc1ccc(/C=C2/Sc3ccccc3N(CC(=O)NCCCN3CCOCC3)C2=O)cc1	none (no result: PPC-1+TRAIL kill)
Cc1c(CCC(=O)NCCC(=O)O)c(=O)oc2c(C)c3oc4c(c3cc12)CCCC4	HIF-2a inh 56 (no result: PPC-1+TRAIL kill) | HIF-2a inh conf 65 | HIF-1a cs inactive
CC(=O)c1c(NCc2ccccc2)nc(=O)n(-c2ccccc2)c1C	none
CC1=CC(=C2C(=O)c3ccccc3C2=O)C=C(C)N1Cc1ccco1	none
CN1CCc2c(sc(NC(=O)c3ccc([N+](=O)[O-])o3)c2C(N)=O)C1	TRAIL sens C8 60, CF NFkB inh 82, Peg3 prom inh 107, HIF-2a inh 55 (no result: PPC-1+TRAIL kill) | Mdm2-MdmX confirm 101 | HIF-2a inh conf 55 | HIF-1a cs 104
O=[N+]([O-])c1ccc(N=Nc2ncc[nH]2)cc1	CF NFkB inh 75, Peg3 prom inh 107 (no result: PPC-1+TRAIL kill) | Mdm2-MdmX confirm 103
CC(C)(C)c1ccc(-c2noc(CCC(=O)NCc3ccco3)n2)cc1	HIF-2a inh 85 | HIF-2a inh conf 92 | HIF-1a cs inactive
Cc1cccc(CS(=O)(=O)c2nnc([C@H](Cc3ccccc3)NC(=O)OC(C)(C)C)o2)c1	CF NFkB inh 69.1, Peg3 prom inh 105.6 | Mdm2-MdmX confirm 102.7
O=C(O)c1cccc(C(=O)Nc2cccc(NC(=O)C3CCCO3)c2)c1 (configuration not stated)	HIF-2a inh 48.5 | HIF-2a inh conf 47.8 | HIF-1a cs inactive
Clc1ccc2c(N/N=C/c3ccccc3Br)ccnc2c1	Peg3 prom inh 84 | Mdm2-MdmX confirm 103
O=C1C=C(c2ccccc2)C(=O)N1Nc1ccccc1	Peg3 prom inh 96, HIF-2a inh 77 | HIF-2a inh conf 56 | HIF-1a cs inactive
COc1cccc(-n2c(SCC(=O)Nc3cc(C)on3)nc3c([nH]c4ccccc43)c2=O)c1	HIF-2a inh 39 | HIF-2a inh conf inactive | HIF-1a cs inactive
OCCCNc1c2ccccc2nc2ccccc12	Peg3 prom inh 104 (no result: PPC-1+TRAIL kill) | Mdm2-MdmX confirm 97
Cc1c(CCC(=O)N[C@@H](C)C(=O)O)c(=O)oc2c(C)c3oc4c(c3cc12)CCCC4	HIF-2a inh 50 (no result: PPC-1+TRAIL kill) | HIF-2a inh conf 60 | HIF-1a cs inactive
COCCn1c(C)cc(C(=O)COc2cccnc2[N+](=O)[O-])c1C	Peg3 prom inh 64.7, HIF-2a inh 51.5 | HIF-2a inh conf 65.4 | HIF-1a cs 70.8
COc1ccc(NC(=O)/C(C#N)=C/c2ccc(-c3ccccc3C(=O)O)o2)cc1	none (no result: PPC-1+TRAIL kill)
CC(=O)Nc1ccc(NC(=O)c2cc(-c3cc(C)cc(C)c3O)n[nH]2)cc1	none (no result: PPC-1+TRAIL kill)
COc1ccc(C(NC(C)=O)c2cc(Cl)c3cccnc3c2O)cc1OC (configuration not stated)	none
Cc1ccccc1S(=O)(=O)NC(=O)C1(C)CCN1C(=O)C1(c2ccccc2)CC1 (configuration not stated)	none (no result: PPC-1+TRAIL kill)
O=Cc1ccc(-c2cccs2)s1	HIF-2a inh 44 (no result: PPC-1+TRAIL kill) | HIF-2a inh conf 52 | HIF-1a cs inactive
CCN(CC(O)Cn1c2ccccc2c2ccccc21)S(=O)(=O)c1ccc(C)cc1 (configuration not stated)	none
Cc1ccc(-n2sc3cc(F)ccc3c2=O)c(C)c1	none (no result: PPC-1+TRAIL kill)
O=C(O)C1CCc2nc(NCc3ccccc3)nc(NCc3ccccc3)c2C1 (configuration not stated)	none (no result: PPC-1+TRAIL kill)
CC[C@@]1(c2ccccc2)C(=O)N(C(=O)OC)N1C(=O)OC	none (no result: PPC-1+TRAIL kill)
Cn1c(=O)c([N+](=O)[O-])c(Cl)c2ccccc21	KKLEB cytotox -50, CF NFkB inh 72, Peg3 prom inh 105, HIF-2a inh 97 (no result: PPC-1+TRAIL kill) | HIF-2a inh conf 83 | HIF-1a cs 106
CC(C)(C)c1ccc(C(=O)Nc2ccc(O)c3c(=O)cc(-c4cccc(Cl)c4)oc23)cc1	none
N#C/C(=C\C=C\c1ccccc1[N+](=O)[O-])C(=O)NC1CCCCC1	Peg3 prom inh 107.0, HIF-2a inh 83.7 | Mdm2-MdmX confirm 101.5 | HIF-2a inh conf inactive | HIF-1a cs 104.2
C=C1C(=O)[C@]23C[C@H]1CC[C@H]2[C@]1(C)[C@@H](OC(C)=O)CC[C@@](C)(C(=O)OC)[C@H]1C[C@@H]3OC(C)=O	KKLEB cytotox -97, CF NFkB inh 95, Peg3 prom inh 99, HIF-2a inh 97 (no result: PPC-1+TRAIL kill) | HIF-2a inh conf 98 | HIF-1a cs 107
O=[N+]([O-])c1ccc2c(c1)C(N1CCN(CCO)CC1)Cc1ccc(F)cc1S2 (configuration not stated)	none (no result: PPC-1+TRAIL kill)
CS(=O)(=O)n1nc(OC(=O)c2cc(Br)ccc2Cl)cc1N	none
